Measurements: PubChem BioAssay (Tox21)
Inconclusive results are not listed. Active and inactive are the calls of the source. Unless noted, the call rests on the fitted dose curve; in most records, active means well fitted curve in the direction sought with a large enough effect in the repeat runs; inconclusive means weak or mixed curves; inactive means no such curve, though single readings can be large; an effect the other way counts as inactive or inconclusive.

Experiments:
[1] = biological target: Luciferin 4-monooxygenase (Photinus pyralis) (UniProt P08659); assay: qHTS assay to identify small molecule inhibitors of firefly luciferase (AID 1224835); further: series mostly up to about 120 µM; nearly all actives have a fitted effect of over 25% in size
Outline: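 Inhibition of purified Photinus luciferase is measured by luminescence. Substrate levels (D-luciferin, ATP) sit at their KM values. Each compound is tested in a concentration series.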

[2] = qHTS assay to identify small molecule antagonists of the estrogen related receptor signaling pathway with the pleiotropic PPARgamma coactivator (PGC) from Tox21 10K library - cell viability counter screen (AID 1224840; active means well fitted cell-killing curve with a large enough effect in the repeat runs, not every such curve was filed as active; further: nearly all actives have a fitted effect of over 40% in size; further: potency means the concentration at half of the fitted maximal effect)
Outline: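 Here the PGC/ERR cells serve as a cytotoxicity control: they are exposed to compounds for 17.5 hours at 37 C, and live-cell signal is quantified using CellTiter-Fluor fluorescence.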

[3] = qHTS assay to identify small molecule agonists of the estrogen related receptor signaling pathway with the pleiotropic PPARgamma coactivator (PGC) from Tox21 10K library (AID 1224842); further: nearly all actives have a fitted effect of over 15% in size; further: potency means the concentration at half of the fitted maximal effect
Outline: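 Luminescence from One-Glo (30 min, room temperature) measured after PGC/ERR cells had 18 h at 37 C with pinned compound (23 nL in DMSO). Cells had been seeded at 2,000 per well and pre-incubated 6 h.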

[4] = qHTS assay to identify small molecule agonists of the hypoxia (HIF-1) signaling pathway - cell viability counter screen (AID 1224844; calls by dose curve; further: nearly all actives have a fitted effect of over 50% in size)
Outline: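 Multiplexed with the HRE beta-lactamase assay, this viability read used CellTiter-Glo luminescence (30 min, RT) on HRE-bla ME-180 cells treated 17 hrs with compounds in 0.5% dialyzed FBS medium.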

[5] = qHTS assay to identify small molecule agonists of the constitutive androstane receptor (CAR) signaling pathway - cell viability counter screen (AID 1224836); further: nearly all actives have a fitted effect of over 45% in size; further: potency means the concentration at half of the fitted maximal effect; on viability change, negative = cytotoxic: series mostly up to about 92 µM
Outline: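 Counter screen multiplexed with the CAR reporter readout: HepG2 cells co-transfected with hCAR and the CYP2B6-2.2kb construct receive a 15-concentration compound series and 0.75 uM PK11195 (final), then CellTiter-Fluor fluorescence is read after 23 h.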

[6] = qHTS assay to identify small molecule antagonists of the constitutive androstane receptor (CAR) signaling pathway - cell viability counter screen (AID 1224837); further: nearly all actives have a fitted effect of over 45% in size; further: potency means the concentration at half of the fitted maximal effect; on activity change, negative = cytotoxicity: series mostly up to about 92 µM
Outline: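 Using CellTiter-Fluor, viability is scored in HepG2 cells stably carrying hCAR and a 2.2kb CYP2B6 reporter after 23 hr compound exposure across 15 concentrations, with CITCO present at 50 nM.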

[7] = biological target: Nuclear receptor subfamily 1 group I member 3 (Homo sapiens) (UniProt Q14994); assay: qHTS assay to identify small molecule antagonists of the constitutive androstane receptor (CAR) signaling pathway (AID 1224838);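 further: HepG2 cells stably expressing hCAR with CYP2B6 luciferase reporter stimulated by CITCO; nearly all actives have a fitted effect of over 40% in size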; further: potency means the concentration at half of the fitted maximal effect
Outline: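 Reporter luminescence was quantified after 24 h exposure of hCAR/CYP2B6-2.2kb double-stable HepG2 cells to compounds at 15 concentrations in the presence of 50 nM CITCO final.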

[8] = biological target: Thyrotropin receptor (Homo sapiens) (UniProt P16473); assay: qHTS assay to identify small molecule agonists of the thyroid stimulating hormone receptor (TSHR) signaling pathway (AID 1224843; calls by dose curve; further: nearly all actives have a fitted effect of over 45% in size; further: potency means the concentration at half of the fitted maximal effect)
Outline: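 Screening of the Tox21 10K collection used HEK293 cells engineered with TSHR at 800 cells per well. After a 30-min room-temperature compound exposure, HTRF cAMP reagents were added and fluorescence recorded 1 h later.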

[9] = qHTS assay to identify small molecule antagonists of the estrogen related receptor signaling pathway with the pleiotropic PPARgamma coactivator (PGC) from Tox21 10K library (AID 1224841; call rule not given here; further: actives are mostly falling curves and most rising ones were filed inactive; nearly all actives have a fitted effect of over 50% in size; further: potency means the concentration at half of the fitted maximal effect; on activity, negative = inhibition: series mostly up to about 92 µM)
Outline: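 Each well held 2,000 PGC/ERR cells, pre-incubated six hours (37 C, 5% CO2). Test substances in DMSO were added by pin tool and left for 18 h at 37 C before luciferase detection by One-Glo.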

[10] = biological target: Nuclear receptor subfamily 1 group I member 3 (Homo sapiens) (UniProt Q14994); assay: qHTS assay to identify small molecule agonists of the constitutive androstane receptor (CAR) signaling pathway (AID 1224839); further: nearly all actives have a fitted effect of over 15% in size; further: potency means the concentration at half of the fitted maximal effect; on activation: series mostly up to about 92 µM
Outline: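 A 15-concentration quantitative screen uses HepG2 cells co-transfected stably with human CAR and CYP2B6-2.2kb reporter. Treatment lasts 24 h with 0.75 uM PK11195 final present; ONE-Glo luminescence is the signal.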
On the % scale 0 is the no-effect control and ±100 the full control effect.

Thyrotropin receptor (Homo sapiens), sequence (P16473 whole entry, looked up): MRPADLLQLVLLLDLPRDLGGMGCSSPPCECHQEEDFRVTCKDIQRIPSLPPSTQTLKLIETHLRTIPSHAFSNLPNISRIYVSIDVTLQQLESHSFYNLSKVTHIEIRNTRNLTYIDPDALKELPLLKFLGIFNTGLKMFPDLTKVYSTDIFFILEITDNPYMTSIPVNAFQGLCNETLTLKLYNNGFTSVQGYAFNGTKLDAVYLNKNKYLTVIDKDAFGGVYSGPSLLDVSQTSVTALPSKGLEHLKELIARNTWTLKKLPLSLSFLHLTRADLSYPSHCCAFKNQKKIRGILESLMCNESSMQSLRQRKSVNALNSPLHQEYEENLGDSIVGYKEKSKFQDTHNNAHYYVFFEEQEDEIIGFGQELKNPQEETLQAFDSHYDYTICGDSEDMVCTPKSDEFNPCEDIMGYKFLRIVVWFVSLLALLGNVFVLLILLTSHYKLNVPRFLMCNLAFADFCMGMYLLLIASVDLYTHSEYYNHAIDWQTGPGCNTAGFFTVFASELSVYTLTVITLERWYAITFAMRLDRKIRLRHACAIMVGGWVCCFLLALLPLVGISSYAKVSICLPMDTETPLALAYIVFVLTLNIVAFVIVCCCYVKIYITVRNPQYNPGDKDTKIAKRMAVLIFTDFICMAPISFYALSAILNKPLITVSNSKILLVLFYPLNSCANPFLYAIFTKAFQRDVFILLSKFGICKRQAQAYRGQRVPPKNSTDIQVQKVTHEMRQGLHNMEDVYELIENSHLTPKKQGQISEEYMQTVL
Nuclear receptor subfamily 1 group I member 3 (Homo sapiens), sequence (Q14994 whole entry, looked up): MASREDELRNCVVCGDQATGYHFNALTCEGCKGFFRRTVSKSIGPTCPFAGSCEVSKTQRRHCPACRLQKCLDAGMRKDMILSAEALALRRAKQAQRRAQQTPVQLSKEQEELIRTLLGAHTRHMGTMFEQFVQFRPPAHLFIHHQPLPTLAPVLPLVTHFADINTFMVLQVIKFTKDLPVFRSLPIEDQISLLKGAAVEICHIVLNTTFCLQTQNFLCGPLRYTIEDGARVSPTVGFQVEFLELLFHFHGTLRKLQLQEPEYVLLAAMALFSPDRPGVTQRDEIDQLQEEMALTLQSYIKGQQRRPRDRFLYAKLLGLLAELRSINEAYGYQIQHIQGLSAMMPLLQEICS
Luciferin 4-monooxygenase (Photinus pyralis), sequence (P08659 whole entry, looked up): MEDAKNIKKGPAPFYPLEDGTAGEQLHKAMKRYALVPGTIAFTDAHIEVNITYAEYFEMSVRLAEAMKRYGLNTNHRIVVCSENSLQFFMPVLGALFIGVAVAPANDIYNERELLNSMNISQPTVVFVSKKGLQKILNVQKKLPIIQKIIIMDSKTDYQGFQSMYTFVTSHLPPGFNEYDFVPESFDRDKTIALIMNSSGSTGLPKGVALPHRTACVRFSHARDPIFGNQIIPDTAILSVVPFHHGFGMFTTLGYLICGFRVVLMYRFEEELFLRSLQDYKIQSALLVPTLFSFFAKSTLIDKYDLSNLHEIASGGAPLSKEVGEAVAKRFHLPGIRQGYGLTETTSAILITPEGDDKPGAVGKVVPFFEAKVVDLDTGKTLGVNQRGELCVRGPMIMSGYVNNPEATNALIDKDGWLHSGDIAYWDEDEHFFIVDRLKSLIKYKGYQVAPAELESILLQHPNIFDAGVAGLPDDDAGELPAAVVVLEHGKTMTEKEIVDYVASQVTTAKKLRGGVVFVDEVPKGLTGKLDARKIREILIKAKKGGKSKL

Cc1nn(C)c(Oc2ccccc2)c1/C=N/OCc1ccc(C(=O)OC(C)(C)C)cc1
inactive: Potency [1] | Potency [2] | Potency [3] | Potency [4]

C/C(=C(\CCOP(=O)(O)O)SC(=O)c1ccccc1)N(C=O)Cc1cnc(C)nc1N
inactive: viability change, negative = cytotoxic [5] -1.07% [at 8.39 µM] | activity change, negative = cytotoxicity [6] 5.24% [at 8.39 µM] | activity, negative = inhibition [7] -18% [at 8.39 µM] | viability change, negative = cytotoxic [2] -2.4% [at 8.39 µM] | activation [8] -3.96% [at 8.39 µM] | activity change, negative = cytotoxicity [4] -1.24% [at 6.97 µM]

CN1C[C@H]2c3ccccc3Oc3ccc(Cl)cc3[C@@H]2C1
inactive: Potency [5] | Potency [6] | Potency [7] | Potency [2] | Potency [9] | Potency [3] | Potency [8] | Potency [4]

Nc1ccc(S(=O)(=O)Nc2ccccc2)cc1
inactive: Potency [5] | Potency [6] | Potency [7] | Potency [10] | Potency [2] | Potency [8] | Potency [4]

OCc1cc(C(O)CNCCCCCCOCCCCc2ccccc2)ccc1O (stereo unspecified)
active: Potency [5] 10.6 µM | Potency [6] 13.3 µM
inactive: Potency [2] | Potency [9] | Potency [3] | Potency [4]

Cc1cccc(Nc2ccccc2)c1
inactive: Potency [5] | Potency [6] | Potency [7] | Potency [2] | Potency [4]

CCCCC(CC)COC(=O)COc1ccc(Cl)cc1Cl (stereo unspecified)
inactive: Potency [5] | Potency [2] | Potency [8] | Potency [4]

CCCCCCCC#N
inactive: Potency [5] | Potency [6] | Potency [2] | Potency [9] | Potency [3] | Potency [8] | Potency [4]

COc1ccc(S(=O)(=O)N2C(=O)[C@@](c3ccccc3OC)(N3C[C@H](O)C[C@H]3C(=O)N(C)C)c3cc(Cl)ccc32)c(OC)c1
active: Potency [6] 24.3 µM | Potency [2] 30.6 µM
inactive: Potency [7]

Clc1ccc(Cn2c(CN3CCCC3)nc3ccccc32)cc1
active: Potency [7] 11.9 µM | Potency [10] 11.9 µM
inactive: Potency [5] | Potency [2] | Potency [8] | Potency [4]

CCCCc1nc2cccnc2n1Cc1ccc(-c2ccccc2-c2nnn[nH]2)cc1
inactive: Potency [5] | Potency [7] | Potency [10] | Potency [2] | Potency [8] | Potency [4]

O=C(O)c1ccc(-n2nc(-c3ccccc3O)nc2-c2ccccc2O)cc1
active: Potency [9] 10.6 µM
inactive: Potency [6] | Potency [10] | Potency [2] | Potency [3] | Potency [4]

Cc1ccc(N=Nc2c(O)c(C(=O)O)cc3ccccc23)c(S(=O)(=O)O)c1
inactive: Potency [7] | Potency [10] | Potency [8] | Potency [4]

COc1ccc(-c2nc3ccc(C4=NNC(=O)CC4C)cc3[nH]2)cc1 (stereo unspecified)
active: Potency [3] 8.41 µM | Potency [8] 9.44 µM
inactive: Potency [5] | Potency [6] | Potency [7] | Potency [9] | Potency [4]

CN(C)CCOC(c1ccccc1)c1ccc(Br)cc1 (stereo unspecified)
inactive: Potency [5] | Potency [7] | Potency [9] | Potency [3] | Potency [8]

CC(=O)c1cccc([N+](=O)[O-])c1
inactive: Potency [5] | Potency [7] | Potency [10] | Potency [2] | Potency [4]

CN(Cc1ccc(C(C)(C)C)cc1)Cc1cccc2ccccc12
inactive: Potency [5] | Potency [6] | Potency [7] | Potency [2] | Potency [4]

CC(C)O.CC(C)O.CCOC(=O)/C=C(\C)O.CCOC(=O)/C=C(\C)O.[Ti]
inactive: Potency [2] | Potency [8] | Potency [4]

CCCCO
inactive: Potency [5] | Potency [6] | Potency [2] | Potency [8] | Potency [4]

Nc1c(CC(=O)O)cccc1C(=O)c1ccc(Br)cc1
inactive: Potency [5] | Potency [6] | Potency [2] | Potency [8] | Potency [4]

CC(=O)[O][Al][O]C(C)=O
inactive: Potency [6] | Potency [2] | Potency [9] | Potency [3] | Potency [4]

O=C1OC(=O)C2C3C=CC(C3)C12 (stereo unspecified)
inactive: Potency [5] | Potency [6] | Potency [2] | Potency [4]

COc1cc2nc(N(C)CCCNC(=O)C3CCCO3)nc(N)c2cc1OC (stereo unspecified)
active: Potency [9] 15 µM
inactive: Potency [2] | Potency [3] | Potency [8] | Potency [4]

O=C(Cl)c1cc(C(=O)Cl)cc(C(=O)Cl)c1
inactive: Potency [5] | Potency [6] | Potency [2] | Potency [8]

CCCCCCCCCCCCCCCCOS(=O)(=O)O
inactive: Potency [5] | Potency [7] | Potency [10] | Potency [2] | Potency [9] | Potency [3]

CC(C)(C)Cl
inactive: Potency [6] | Potency [7] | Potency [10] | Potency [2] | Potency [8] | Potency [4]

COC(C)OC
inactive: Potency [5] | Potency [6] | Potency [2] | Potency [9] | Potency [3] | Potency [8] | Potency [4]

C=CC(=O)OCCOc1ccccc1
inactive: Potency [6] | Potency [2] | Potency [9] | Potency [8]
active: Potency [3] 68.5 µM

O=[N+]([O-])c1ccc2[nH]ncc2c1
inactive: Potency [5] | Potency [6] | Potency [2] | Potency [8] | Potency [4]

CC(C)OC(=O)C(C)N(C(=O)c1ccccc1)c1ccc(F)c(Cl)c1 (stereo unspecified)
active: Potency [10] 48.6 µM | Potency [9] 21.7 µM
inactive: Potency [6] | Potency [7] | Potency [3] | Potency [4]

O=C(O)c1ccccc1Cl
inactive: Potency [5] | Potency [6] | Potency [2] | Potency [8] | Potency [4]

CCC(C)O (stereo unspecified)
inactive: Potency [5] | Potency [7] | Potency [10] | Potency [2] | Potency [8] | Potency [4]

O=S(=O)(Oc1ccc(Cl)cc1)c1ccccc1
inactive: Potency [6] | Potency [2] | Potency [9] | Potency [3] | Potency [8] | Potency [4]

C#CCN(C)CCCOc1ccc(Cl)cc1Cl
inactive: Potency [7] | Potency [2] | Potency [4]
active: Potency [10] 26.6 µM
